KLF5 inhibitor – KLF5 expression inhibitors, primary screen, DLD-1 cells, luminescence. DLD-1 KLF5 promoter-luciferase reporter. inhibition, % at 5 µM. actives 0.23% (n = 290,000);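 active means inhibition above a per-plate limit of that plate's mean compound inhibition plus 3 SD, cut at about 60% in these data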;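 further: 0% = DMSO wells and 100% = LY294002 at 200 µM; higher means less KLF5 promoter-driven luciferase light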
Ba/F3 V617F tox – reduced viability of JAK2V617F-dependent Ba/F3 cells, primary screen, JAK2V617F inhibitor project, cell-based, Ba/F3 EpoR-JAK2V617F, luminescence | ATP luminescence | AID 1446, 2008 | inhibition, % at 5.6 µM | actives 1.1% (n = 220,000);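 active means inhibition above the campaign mean plus 3 SD over all tested compounds, cut at about 24% in these data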;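 further: cytokine-independent growth of Ba/F3 cells driven by EpoR plus mutant JAK2; 0% = DMSO-treated cells and 100% = JAK inhibitor I control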
BaF3 tox – parental Ba/F3 cell viability inhibition, counter-screen for JAK2V617F inhibitor project, murine pro-B, CellTiter-Glo luminescence; CellTiter-Glo ATP luminescence; inhibition, % at 5.6 µM; actives 1.1% (n = 220,000); AID 1486, 2009;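 active means inhibition above a per-campaign cutoff, the mean inhibition of all tested compounds plus 3 SD, cut at about 27% in these data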;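 further: 0% = DMSO wells and 100% = JAK Inhibitor I control wells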
aSyn 5UTR inh – MLPCN primary screen, SNCA 5' untranslated region. alpha-synuclein 5'UTR reporter, inhibitor activity. inhibition, % (tested at 7.5 µM). actives 0.82% (n = 300,000); in the data active means inhibition above about 60%;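 further: H4 neuroglioblastoma cells stably carrying SNCA 5'UTR luciferase fusion; 0% = DMSO wells and 100% = positive control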
APP transl inh – inhibitors of APP translation via 5'UTR reporter, primary screen, APP 5'UTR luciferase, SH-SY5Y cells; SH-SY5Y APP 5'UTR-luciferase reporter, luminescence; inhibition, % at 2 µM; actives 0.82% (n = 190,000); AID 1285, 2008;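 active means inhibition above a set limit, derived from the sample mean plus 3 SD, cut at about 45% in these data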
IEC-6 tox-1 – cytotoxicity in IEC-6 intestinal epithelial cells, primary screen, cytotoxicity control for KLF5 inhibitor project, cell-based, luminescence; IEC-6 cytotoxicity, luminescence viability; inhibition, % at 5 µM; actives 0.78% (n = 290,000); AID 1825, 2009;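 further: 0% = plate median of test compound wells and 100% = cytotoxic reference compound wells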
BaF3 tox 2 – parental Ba/F3 cell viability inhibition, counter-screen for JAK2V617F inhibitor project, murine pro-B, CellTiter-Glo luminescence. AID 1520, 2009. cells kept alive by added IL-3. actives 31% (n = 580). shares compounds with Ba/F3 V617F tox. inhibition, % at 5.6 µM;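 active means cell growth inhibition above the hit limit set in the earlier mutant JAK2 cell screen, cut at about 27% in these data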;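 further: plate controls were DMSO-treated cells for no effect and JAK Inhibitor I control wells for full effect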
JAK2V617F conf – viability loss in Ba/F3 EpoR-JAK2V617F cells, confirmation, JAK2V617F inhibitor project, cell-based, luminescence, triplicate; shares compounds with Ba/F3 V617F tox; CellTiter-Glo luminescence; inhibition, % at 5.6 µM; actives 66% (n = 580); AID 1521, 2009;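 active means mean inhibition above the hit cutoff derived in the earlier primary screen, cut at about 25% in these data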;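 further: 0% = DMSO-treated cells and 100% = JAK inhibitor I control wells; higher means lower luminescence from reduced cell ATP and viability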
KLF5 confirm – KLF5 expression inhibitors, confirmation, DLD-1 cells, luminescence | shares compounds with KLF5 inhibitor | DLD-1 KLF5 promoter firefly luciferase reporter | inhibition, % at 4 µM | actives 79% (n = 610) | AID 1834, 2009;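 active means inhibition above a set limit taken from the earlier primary screen, cut at about 63% in these data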;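 further: 0% = DMSO wells and 100% = LY294002 at 200 µM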
IEC-6 tox-2 – cytotoxicity in rat IEC-6 cells, cytotoxicity control for KLF5 inhibitor project, cell-based, luminescence, triplicate; inhibition, % at 4 µM; shares compounds with KLF5 inhibitor; actives 56% (n = 610); IEC-6 rat intestinal cells, viability luminescence; in the data active means inhibition above about 23%;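 further: cells exposed to compounds for 48 hours before viability read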
IEC-6 tox confirm – cytotoxic compounds in IEC-6 epithelial cells, confirmation, cytotoxicity control, cell-based, luminescence; shares compounds with IEC-6 tox-1; IEC-6 rat intestinal epithelial viability; inhibition, % at 5 µM; actives 63% (n = 1,900);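 further: 0% = vehicle and 100% = reference cytotoxic drug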
Active calls of the source: *; nt = not tested or not shown. The list is not random: actives were taken first. Their share in the collection is about 2.2%. Unless noted, no stated cut-off is given here; in the data, active means inhibition above about 22%; inactive means the rest.

SMILES	KLF5 inhibitor	Ba/F3 V617F tox	BaF3 tox	aSyn 5UTR inh	APP transl inh	IEC-6 tox-1	KLF5 confirm	IEC-6 tox-2	others
O=[N+]([O-])NC1=NCCN1Cc1ccc(Cl)nc1	-22	nt	nt	32	nt	48*	nt	nt	IEC-6 tox confirm=4
CSC1=NP(=S)(SC)N2CCCC2=C1C#N (stereo not given)	-5	0	4	5	-3	1	nt	nt
C[C@]12CCC3C(CCC4=CC(O)CC[C@@]43/C=N/O)C1(O)CCC2C1=CC(=O)OC1 (stereo not given in full)	91*	nt	nt	113*	nt	1	104*	-10
c1ccc2c(CNC3CCCCCC3)c[nH]c2c1	-3	27*	7	nt	20	0	nt	nt	BaF3 tox 2=-2;JAK2V617F conf=38*
CC(C)(C)n1cc(C(=O)c2ccc3ccccc3c2O)cn1	-87	2	5	6	-212	2	nt	nt
COc1cccc(-n2c(O)c(C=NCCN3CCNCC3)c(=O)[nH]c2=S)c1	2	nt	nt	0	nt	-5	nt	nt
C=CCn1c(O)c(C(C)=NCc2cccnc2)c(=O)[nH]c1=O	-14	-3	5	-1	7	2	nt	nt
C[n+]1c(-c2ccccc2)c2cc(N)ccc2c2ccc(N)cc21	108*	nt	nt	52	nt	-1	86*	-9
CS(=O)(=O)NNP(=O)(NNS(C)(=O)=O)NC(=O)c1ccccc1	-4	0	-1	1	nt	-2	nt	nt
N#CC(C#N)=C(N)c1cccnc1	-38	34*	16	9	-12	-8	nt	nt	BaF3 tox 2=-4;JAK2V617F conf=-2
COc1ccc2[nH]c(C)c(CCNCc3cc(OC)c(OC)c(OC)c3)c2c1	-12	3	7	-3	-2	4	nt	nt
CC(=O)O[C@@]12CO[C@@H]1C[C@@H](O)[C@@]1(C)C(=O)[C@H](O)C3=C(C)[C@@H](OC(=O)[C@H](O)[C@@H](NC(=O)c4ccccc4)c4ccccc4)C[C@@](O)([C@@H](OC(=O)c4ccccc4)C12)C3(C)C (stereo not given in full)	76*	nt	nt	113*	nt	90*	87*	72*	IEC-6 tox confirm=81*
O=c1c2ccccc2nc(CSc2ncnc3nc[nH]c23)n1-c1ccccc1Cl	-16	11	17	19	5	5	nt	nt
c1ccc2c(CN3CCCCCC3)c[nH]c2c1	-27	62*	26	-41	-20	1	nt	nt	BaF3 tox 2=11;JAK2V617F conf=76*
CN(C)C(=O)Oc1ccc(OCc2nc3ccccc3[nH]2)cc1	-92	24*	23	38	-88	14	nt	nt	BaF3 tox 2=31*;JAK2V617F conf=34*
O=C1/C(=C/c2ccncc2)N2CCC1CC2	2	-1	0	2	-32	0	nt	nt
C[C@H]1[C@H](OC(=O)CCC(=O)NCc2ccc(C(=O)O)cc2)O[C@@H]2O[C@@]3(C)CC[C@H]4[C@H](C)CC[C@@H]1C24OO3	80*	nt	nt	0	nt	24*	84*	26*	IEC-6 tox confirm=21
Cc1cccc(C)c1N1CCN(c2c(C)cccc2C)CC1	-36	nt	nt	-9	nt	-4	nt	nt
CC(C)CC(NC(=O)CCCNC(=O)CCC(=O)OC1O[C@H]2OC3(C)CC[C@H]4[C@H](C)CCC(C1C)C24OO3)C(=O)O (stereo not given in full)	82*	nt	nt	-2	nt	30*	82*	20	IEC-6 tox confirm=23*
O=C(c1ccco1)C12CN3CN(CN(C3)C1)C2	-28	-2	6	16	4	-1	nt	nt
CCCCN=C[C@]12CCC(O)CC1(O)CCC1[C@@H]2CC[C@]2(C)[C@H](C3C=CC(=O)O3)CCC12O (stereo not given in full)	106*	nt	nt	96*	nt	-3	105*	-1
CCOc1ccc(N2C(=O)/C(=C\c3cccs3)C(=O)NC2=S)cc1	-18	63*	12	14	7	-8	nt	nt	BaF3 tox 2=-5;JAK2V617F conf=-5
CN(C)C(=S)SSC(=S)N(C)C	22	39*	-3	-38	95*	102*	nt	nt	BaF3 tox 2=0;JAK2V617F conf=99*
CC1C(OC(=O)CCC(=O)NC(C)(C)CO)O[C@H]2OC3(C)CC[C@H]4[C@H](C)CCC1C24OO3 (stereo not given in full)	82*	nt	nt	4	nt	33*	85*	23*	IEC-6 tox confirm=11
C/C=C(\C)C(=O)N[C@@H](c1ccccc1)[C@@H](O)C(=O)O[C@H]1C[C@@]2(O)[C@@H](OC(=O)c3ccccc3)C3[C@](C)(C(=O)[C@H](OC(C)=O)C(=C1C)C2(C)C)[C@H](O)C[C@H]1OC[C@@]31OC(C)=O (stereo not given in full)	64*	nt	nt	110*	nt	88*	86*	71*	IEC-6 tox confirm=79*
Cc1cccc(-n2c(O)c(/C=C3/C(c4ccccc4)=Nc4ccccc43)c(=O)[nH]c2=O)c1	23	82*	74*	-174	nt	70*	nt	nt	IEC-6 tox confirm=58*
COCCCN=Cc1c(O)[nH]c(=S)[nH]c1=O	-37	-3	1	-43	-16	2	nt	nt
CCCN1CCC2(CC1)NC(CO)(CO)CO2	0	5	3	0	-4	3	nt	nt
CCOc1ccc(N2C(=O)/C(=C/c3ccco3)C(=O)NC2=S)cc1	-25	nt	nt	23	nt	0	nt	nt
COc1ccccc1OP(=O)(Nc1cccnc1)Oc1ccccc1OC	-12	6	13	4	6	6	nt	nt
